For six compounds, growth results are on record in PubChem BioAssay (NCI).

The panel holds about 83,000 compounds, 20% with a hit somewhere; the sample as a whole holds those more often.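 Compound tested at a single concentration for 48 hours in 96-well plates; a percent growth value below 10 was scored as active.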 Values without a mark were called inactive. Calls of active or inactive are those of the source.

Some test systems named below: DU-145 prostate; K-562 leukemia; MALME-3M melanoma; MDA-MB-231 breast; RXF 393 renal; SF-268 CNS; SF-295 CNS; SF-539 CNS; UACC-257 melanoma; M14 melanoma; HCT-15 colon; HT29 colon; SNB-75 CNS; SNB-19 CNS; U251 CNS; PC-3 prostate; SK-MEL-5 melanoma; UACC-62 melanoma; LOX IMVI melanoma; SK-MEL-28 melanoma.
Holding throughout (assay): NCI-60 one-dose screen, 48 h (100 = growth as untreated, 0 = no growth, -100 = all killed)
Common to all, as to conditions: 10 µM unless noted

`CCn1nc(C#Cc2c(C)ccc3c(Nc4ccc(Cl)cc4)nccc23)c2c(N)ncnc21`: the growth was 34.9% in the assay on DU-145 prostate; 12.8% with K-562 leukemia; -40.6% (active) in the assay on MALME-3M melanoma; 8.63% (active) in the assay on MDA-MB-231 breast; -4.58% (active) with RXF 393 renal; 17.5% in the assay on SF-268 CNS. Further, the growth is 4.88% (active) in the assay with SF-295 CNS; -31.6% (active) in the assay with SF-539 CNS; -9.69% (active) in the assay with UACC-257 melanoma; 5.1% (active) with M14 melanoma; 23.3% in the assay on HCT-15 colon; 2.98% (active) in the assay on HT29 colon. Moreover, the growth in the assay on SNB-75 CNS was -8.46% (active); in the assay with SNB-19 CNS, 9% (active); in the assay with U251 CNS it was 26%; in the assay on PC-3 prostate, 18.9%; with SK-MEL-5 melanoma it was -43.9% (active); in the assay with UACC-62 melanoma, -4.21% (active). The growth in the assay with LOX IMVI melanoma was 11.3%; in the assay on SK-MEL-28 melanoma, 0.371% (active).

Regarding `NC(=S)c1csc(CCNC(=O)c2ccccc2)n1`, the growth was 129% in the assay with DU-145 prostate; 110% in the assay with K-562 leukemia; 125% with MALME-3M melanoma; 107% with MDA-MB-231 breast; 128% in the assay on RXF 393 renal; 111% in the assay on SF-268 CNS. Moreover, the growth with SF-295 CNS was 96.9%; with SF-539 CNS it was 114%; in the assay on UACC-257 melanoma it was 94.2%; in the assay with M14 melanoma it was 110%; in the assay on HCT-15 colon, 100%; with HT29 colon it was 107%. Further, the growth in the assay on SNB-75 CNS was 97.7%; in the assay with SNB-19 CNS, 107%; with U251 CNS, 97.6%; with PC-3 prostate, 96.6%; in the assay with SK-MEL-5 melanoma, 115%; in the assay with UACC-62 melanoma it was 105%. Further, the growth in the assay with LOX IMVI melanoma was 110%; in the assay on SK-MEL-28 melanoma, 108%.

As for `CN(C)CN1CCN(c2ccc3nc(-c4ccc5nc(-c6ccc(C(F)(F)F)cc6)[nH]c5c4)[nH]c3c2)CC1`, the growth is 45% in the assay with DU-145 prostate; 11.6% with K-562 leukemia; -4.2% (active) with MALME-3M melanoma; 63.1% in the assay on MDA-MB-231 breast; 50.3% in the assay on RXF 393 renal; 67.8% in the assay with SF-268 CNS. Further, the growth in the assay on SF-295 CNS is 60.7%; in the assay with SF-539 CNS, 65.8%; in the assay with UACC-257 melanoma, 40.7%; in the assay on M14 melanoma, 32.2%; in the assay with HCT-15 colon it was 91.6%; in the assay with HT29 colon it was 29.3%. Further, the growth was 38.8% in the assay with SNB-75 CNS; 69.6% in the assay on SNB-19 CNS; 60% with U251 CNS; 68.4% with PC-3 prostate; 23.6% in the assay with SK-MEL-5 melanoma; 44.8% with UACC-62 melanoma. The growth is 32.2% with LOX IMVI melanoma and 42.7% in the assay with SK-MEL-28 melanoma.

As to `N#Cc1c(NC(=O)c2cccc(C(F)(F)F)c2)sc2c1CCC(=O)C2`, the growth was 24% in the assay with DU-145 prostate; 6.88% (active) in the assay on K-562 leukemia; -64.9% (active) in the assay on MALME-3M melanoma; -54.3% (active) with MDA-MB-231 breast; -23.5% (active) with RXF 393 renal; 1.68% (active) in the assay on SF-268 CNS. The growth in the assay with SF-295 CNS was -6.4% (active); in the assay on SF-539 CNS, -57.8% (active); with UACC-257 melanoma, -3.73% (active); with M14 melanoma it was -68.2% (active); in the assay with HCT-15 colon, -39.4% (active); with HT29 colon, 2.24% (active). Besides, the growth with SNB-75 CNS is -50.5% (active); in the assay on SNB-19 CNS, 12.3%; in the assay with U251 CNS, 0.284% (active); with PC-3 prostate, -42% (active); in the assay with SK-MEL-5 melanoma, -95.6% (active); in the assay on UACC-62 melanoma, -51.1% (active). Besides, the growth in the assay on LOX IMVI melanoma was -12.7% (active); with SK-MEL-28 melanoma, -42.5% (active).

Consider `NC(=O)c1c(NC(=O)c2ccccn2)sc2c1CCC(=O)C2`, for which the growth in the assay with DU-145 prostate is 91.5%; in the assay on K-562 leukemia it was 10.1%; in the assay with MALME-3M melanoma, 49.4%; in the assay on MDA-MB-231 breast it was 7.89% (active); in the assay with RXF 393 renal, 21.5%; in the assay on SF-268 CNS it was 21%. Further, the growth in the assay on SF-295 CNS is 66.3%; with SF-539 CNS, 1.9% (active); in the assay with UACC-257 melanoma it was 46.9%; with M14 melanoma, 22.5%; in the assay on HCT-15 colon, 13.4%; with HT29 colon, 68%. Moreover, the growth with SNB-75 CNS is -1.34% (active); in the assay on SNB-19 CNS it was 42.7%; in the assay on U251 CNS, 13.6%; in the assay on PC-3 prostate, 10.7%; in the assay with SK-MEL-5 melanoma it was -19.5% (active); in the assay with UACC-62 melanoma, -3.06% (active). Moreover, the results for the growth with LOX IMVI melanoma and with SK-MEL-28 melanoma were 21.6% and 39.9%, respectively.

As to `CCCCNCC(=O)Nc1ccc(C(=O)OCC)cc1`, the growth with DU-145 prostate was 114%; in the assay with K-562 leukemia, 92.4%; in the assay on MALME-3M melanoma, 106%; with MDA-MB-231 breast, 103%; in the assay on RXF 393 renal, 110%; with SF-268 CNS, 104%. In addition, the growth was 99.4% in the assay with SF-295 CNS; 105% in the assay on SF-539 CNS; 103% in the assay on UACC-257 melanoma; 97.3% with M14 melanoma; 91.5% with HCT-15 colon; 86.7% in the assay with HT29 colon. Besides, the growth in the assay on SNB-75 CNS was 108%; with SNB-19 CNS, 103%; in the assay on U251 CNS it was 101%; in the assay with PC-3 prostate it was 71.8%; in the assay on SK-MEL-5 melanoma it was 101%; with UACC-62 melanoma it was 95.3%. The growth in the assay with LOX IMVI melanoma is 103%; in the assay with SK-MEL-28 melanoma it was 115%.
